Screening data (PubChem BioAssay)
A selection: hits, their analogues and other compounds. The true share with any hit is near 19%.
DT40 TDP1 no CPT: qHTS for Inhibitors of human tyrosyl-DNA phosphodiesterase 1 (TDP1): qHTS in cells in absence of CPT; DT40 Tdp1-/- hTDP1 cells, no CPT, ATP luminescence, 48 h; Potency, µM (doses to about 46.2 µM), for inactives: top-dose activity change, negative = growth inhibition, hits mostly inhibitors; 420,000 tested, 15% active; AID 686978, 2013; further: potency means the concentration at half of the fitted maximal effect; on the % scale 0 is the no-effect control and ±100 the full control effect; nearly all actives have a fitted effect of over 55% in size
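DT40 Tdp1-/-;hTDP1 cells, no CPT (DMSO vehicle only), 400 cells/well; compounds pin-transferred; ≥48 hr, 37 °C; CellTiter-Glo 30 min RT dark, luminescence read.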
IL-1B inflam inh: qHTS for Inhibitors of Inflammasome Signaling: IL-1-beta AlphaLISA Primary Screen | THP-1 LPS/ATP IL-1B secretion, AlphaLISA, 16 h; active compounds read low | activity change, % at 57.5 µM | 360,000 tested, 4.7% active | AID 743279, 2014; in the data active means activity change below about -50%; inconclusive means mostly about -30% to -49%; further: on the % scale 0 is the no-effect control and ±100 the full control effect
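Secreted IL-1B measured by AlphaLISA bead assay after 16 h compound exposure of THP-1 cells; compounds (final up to 57.5 uM) added 1 h before LPS (250 ng/mL) and ATP (1.25 mM) stimulation; lower signal means less secretion.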
ASM inhibitor: Inhibitors of Secretory Acid Sphingomyelinase (S-ASM): qHTS; Sphingomyelin phosphodiesterase (Homo sapiens), P17405; placental ASM, HMU-PC fluorogenic substrate, 60 min; Potency, µM (series often up to 57.5 µM), for the others: at the highest dose activity change, negative = inhibition, most hits filed as inhibitors; 340,000 tested, 0.006% active; further: potency means the concentration at half of the fitted maximal effect
Target sequence (P17405 47-631 limits assumed): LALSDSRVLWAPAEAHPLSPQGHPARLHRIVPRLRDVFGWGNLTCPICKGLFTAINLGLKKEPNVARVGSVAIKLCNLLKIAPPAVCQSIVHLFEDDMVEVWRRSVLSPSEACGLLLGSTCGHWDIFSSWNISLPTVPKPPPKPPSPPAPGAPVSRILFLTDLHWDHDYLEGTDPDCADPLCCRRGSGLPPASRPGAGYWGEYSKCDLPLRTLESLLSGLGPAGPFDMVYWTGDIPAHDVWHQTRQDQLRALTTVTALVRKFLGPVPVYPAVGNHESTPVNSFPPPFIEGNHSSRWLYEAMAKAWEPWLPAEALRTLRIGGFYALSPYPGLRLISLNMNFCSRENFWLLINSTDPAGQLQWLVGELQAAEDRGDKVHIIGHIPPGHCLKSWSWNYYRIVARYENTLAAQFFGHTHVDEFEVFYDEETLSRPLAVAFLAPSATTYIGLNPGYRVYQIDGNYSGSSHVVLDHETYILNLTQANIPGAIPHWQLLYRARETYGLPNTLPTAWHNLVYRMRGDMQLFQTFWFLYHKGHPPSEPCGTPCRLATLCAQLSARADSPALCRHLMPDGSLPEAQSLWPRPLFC
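Human placenta-derived ASM enzyme was preincubated with compound for 10 minutes at room temperature, then given fluorogenic substrate HMU-PC0 (9 uM final) for 60 minutes at 37 °C; a pH 10 stop preceded fluorescence reading at Ex 386/Em 447 nm.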
HepG2 viability: qHTS for Inhibitors of TGF-b: Cytotox Counterscreen | Potency, µM (top dose mostly 46.1 µM), for the others: top-dose activity change, negative = cytotoxicity, hits mostly cytotoxic | HepG2 CAGA-GFP viability, ATP luminescence, 18 h | 410,000 tested, 0.76% active; further: potency means the concentration at half of the fitted maximal effect
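CellTiter-Glo luminescence gave cytotoxicity after 18 hours at 37 degrees C. The cells were HepG2 CAGA-GFP in 1% FBS DMEM, stimulated with 500 pg/mL TGF-beta after compound addition. %Activity was normalised to no-cell wells (complete cell-killing) and DMSO (no toxicity), and curves were fitted and classified.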
TDP1 cell CPT: qHTS for Inhibitors of human tyrosyl-DNA phosphodiesterase 1 (TDP1): qHTS in cells in presence of CPT; chicken DT40 Tdp1-/-;hTDP1 cells + 20 nM CPT, ATP luminescence, 48 h; Potency, µM (top dose mostly 46.2 µM), for inactives: at the highest dose activity change, negative = growth inhibition, actives largely listed as inhibitors; 420,000 tested, 12% active; AID 686979, 2013; further: potency means the concentration at half of the fitted maximal effect; on the % scale 0 is the no-effect control and ±100 the full control effect; nearly all actives have a fitted effect of over 55% in size
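Chicken DT40 Tdp1-/- cells stably complemented with human TDP1 were seeded at 400 cells/well in medium containing 20 nM camptothecin, exposed to pin-transferred compounds, and grown at 37 °C for at least 48 hr. Viability was read as ATP luminescence.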
TGFb inhibitor: qHTS for Inhibitors of TGF-b; HepG2 CAGA-GFP TGF-b/SMAD3 reporter, GFP fluorescence, 18 h; TGF-beta stimulated, 500 pg/mL final; Potency, µM (doses to about 46.1 µM), for inactives: top-dose activity, negative = inhibition, usual class: inhibitors; 410,000 tested, 1.2% active; AID 588855, 2011; further: potency means the concentration at half of the fitted maximal effect; on the % scale 0 is the no-effect control and ±100 the full control effect; nearly all actives have a fitted effect of over 65% in size
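Inhibition of TGF-beta-driven CAGA-GFP reporter expression in HEPG2 cells is measured by cellular GFP fluorescence after 18 h stimulation with 500 pg/mL recombinant TGF-beta in 1% FBS medium at 37 degrees C.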
Active calls of the source: *; ? = inconclusive; nt = not tested or not shown. Unless noted, the call rests on the fitted dose curve; in most records, active means well fitted curve in the direction sought with a large enough effect; inconclusive means small, poorly fitted or top-dose-only effect, or another doubt; inactive means no such curve, though single readings can be large; an effect the other way counts as inactive or inconclusive.

SMILES	DT40 TDP1 no CPT	IL-1B inflam inh	ASM inhibitor	HepG2 viability	TDP1 cell CPT	TGFb inhibitor
Cc1cccc(C)c1OCC(=O)Nc1cccc(S(=O)(=O)N2CCCC2)c1	13µM*	-24.9	-2.9%	0.0%	?	-14.7%
O=C(CCc1nnc2n(Cc3ccc(Cl)cc3)c(=O)c3ccccc3n12)N1CCN(c2ccccn2)CC1	20.6µM*	nt	-13.4%	2.3%	20.6µM*	16.5%
COc1cc(CN2CCc3nnc(C(NS(C)(=O)=O)C(C)C)n3CC2)ccc1F (centres undefined)	-6.9%	nt	nt	nt	13.4%	nt
COCCCNc1nc2ccccc2nc1NS(=O)(=O)c1cccc(Cl)c1	?	20.7	-3.0%	-8.5%	?	-4.0%
Cc1nn(C)cc1CN(C)C(=O)c1nn2c(c1Cl)NC(c1cccs1)CC2C(F)(F)F (centres undefined)	12.6µM*	20.0	3.1%	-1.4%	?	-3.4%
CC(CN(C)C)C(C)(O)Cc1ccc(Cl)cc1 (centres undefined)	-10.1%	nt	nt	nt	-24.8%	nt
COc1ccc(NC(=O)c2ccc3c(c2)C(=O)N(CC2CCCO2)C3=O)c(OC)c1 (centres undefined)	0.5%	23.3	-1.3%	11.7%	-6.6%	-4.1%
CN(C(=O)COc1ccccc1C(=O)NCCOc1ccccc1)c1ccccc1	2.31µM*	-96.8*	1.8%	-25.1%	2.31µM*	?
CCOC(=O)c1c(C)c(-c2ccccc2)n(CC(=O)NC(CC)Cc2ccccc2)c1C (centres undefined)	?	nt	nt	7.7%	?	-18.8%
COc1ccc(C(=O)N(Cc2sccc2C)C2CCS(=O)(=O)C2)cc1 (centres undefined)	0.3%	-7.8	nt	0.8%	-5.3%	7.6%
O=C(NC1CCCC1)C(c1ccc(F)cc1)N(C(=O)Cc1cccs1)c1ccc2c(c1)OCCO2 (centres undefined)	?	-11.3	0.0%	1.8%	?	3.0%
CCCn1c(NC(=O)C2CCN(S(=O)(=O)c3cccs3)CC2)nc2ccccc21	16.4µM*	?	-3.7%	-14.8%	14.6µM*	?
Cc1ccc(-n2c(SCC(=O)N/N=C/c3ccc(C)s3)nnc2-c2ccccc2)cc1	?	-57.1*	-20.0%	-0.4%	?	-13.1%
COc1cccc(OC)c1C(=O)Nc1ccc(N2CCN(C(=O)c3cccs3)CC2)cc1	?	0.0	1.2%	-24.2%	-22.5%	-5.8%
ClCc1cc2ccccc2nc1Cl	8.2µM*	-0.1	7.7%	7.8%	10.3µM*	6.9%
COc1ccc(OC)c(C2c3[nH]c4ccccc4c3C[C@H]3C(=O)N(C4CC4)CC(=O)N23)c1 (some centres undefined)	-22.2%	-4.9	-0.8%	-2.9%	-2.2%	2.0%
Cn1nnnc1SCCNCc1ccccc1OCc1ccccc1Cl	13µM*	-50.4*	0.9%	-18.7%	?	0.0%
CCSc1ncc(Cl)c(C(=O)Nc2ccc(S(=O)(=O)Nc3nccc(C)n3)cc2)n1	?	nt	nt	-23.3%	-28.3%	-12.4%
COc1ccc(Nc2cc(NCCCO)c([N+](=O)[O-])c3nonc23)cc1	1.1%	39.4	-11.7%	-0.2%	-25.1%	-13.9%
CCOc1ccc(NC(=O)c2oc3ccccc3c2NC(=O)Cc2cccc(C)c2)cc1	?	nt	nt	3.0%	-28.0%	1.7%
Cc1cccc(Nc2nc(-c3ccc(O)cc3O)cs2)n1	?	-90.0*	?	-27.4%	13.1%	?
O=C(Nc1ccc(Cl)cc1)c1csc([C@@H]2C[C@H](O)[C@@H](CO)O2)n1	-22.5%	37.4	nt	-10.7%	?	14.3%
CCOc1cccc(CC(=O)Nc2ccc3nc(N4CCCCC4)cc(C)c3c2)c1OCC	?	nt	nt	-22.7%	20.6µM*	-1.6%
N=c1c2c(n(Cc3ccc(F)cc3)c3c1CCC3)CCCC2	1.03µM*	0.0	1.9%	-25.0%	0.82µM*	-0.2%
CCOc1ccc(OCC)c(NC(=O)CCC(=O)N2CCOc3ccccc32)c1	25.9µM*	nt	nt	-0.8%	25.9µM*	1.2%
SMILES	DT40 TDP1 no CPT	IL-1B inflam inh	ASM inhibitor	HepG2 viability	TDP1 cell CPT	TGFb inhibitor
Cc1c(Cl)ccc2sc(N3CCN(C(=O)c4ccco4)CC3)nc12	11.6µM*	nt	nt	-49.7%	14.6µM*	?
Cn1c(N/N=C/c2c[nH]c3ccccc23)nc2ccccc21	?	-98.2*	-14.7%	-102.1%	?	?
COc1ccc(C(=O)Nc2ccc3c(c2)N(C2CCCC2)C(=O)c2ccccc2S3)cc1OC	5.17µM*	nt	nt	-3.6%	10.3µM*	20.6%
COc1ccc(-n2c(-c3ccccc3F)nc3c(cnn3-c3ccc(C)cc3)c2=O)cc1	13µM*	nt	nt	-5.2%	20.6µM*	?
Cc1cc2cc(CN(Cc3cccs3)S(=O)(=O)c3ccc4c(c3)OCCO4)c(=O)[nH]c2cc1C	?	-1.2	6.6%	15.8%	?	?
CCCNC(=S)N1CCC(C(=O)c2ccc(Cl)cc2)CC1	?	29.0	-1.7%	-29.3%	23.1µM*	?
CCOC(=O)C1CCN(Cc2cc(=O)n3c(-c4ccccc4)csc3n2)CC1	-2.0%	4.4	2.1%	-23.2%	12.8%	3.4%
Cc1ccccc1NC(=O)CCC(=O)N1CCSc2ccccc21	?	nt	nt	-27.5%	-26.5%	?
Cc1ccc(C(=O)OCC(=O)Nc2cc(C(C)(C)C)nn2-c2ccccc2)c(O)c1	?	-22.6	nt	0.2%	?	?
O=C(NCCOc1ccccc1)c1ccccc1Cl	2.0%	-22.0	-0.1%	4.8%	6.8%	2.1%
CC(=O)NCCC1CCN(C(=O)c2cc(COc3ccc(C)nc3)on2)CC1	-25.4%	21.1	0.1%	1.3%	?	6.2%
CCOc1ccc(CNCc2c(C(=O)O)n(Cc3ccccc3C)c3cc(OC)ccc23)cc1OC	1.03µM*	nt	nt	-12.1%	0.651µM*	?
